This note sets out measurements from PubChem BioAssay AID449739 (Vanderbilt High Throughput Screening Facility, 2010).

Hit rate of the full screen: of about 100,000 compounds, about 4,200 (4.2%) were called active.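 Rule for the calls: active = single-dose well whose peak fluorescence ratio is a statistical outlier from its plate by either plate-standardised score or position-corrected B-score; inactive = the rest.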 The entries come from a sample that favours actives as a whole.

The experiment deals with Voltage-dependent T-type calcium channel subunit alpha-1H (Homo sapiens) (UniProt O95180). As to the kind of experiment: Cav3.2 calcium influx blockers – cell-based, Fluo-4 calcium fluorescence, FDSS, MLSMR library, primary screen (AID 449739). To be noted: Cav3.2-expressing cells, at 10 µM, stronger effect = lower value.
Voltage-dependent T-type calcium channel subunit alpha-1H (Homo sapiens), sequence (O95180 whole entry, looked up): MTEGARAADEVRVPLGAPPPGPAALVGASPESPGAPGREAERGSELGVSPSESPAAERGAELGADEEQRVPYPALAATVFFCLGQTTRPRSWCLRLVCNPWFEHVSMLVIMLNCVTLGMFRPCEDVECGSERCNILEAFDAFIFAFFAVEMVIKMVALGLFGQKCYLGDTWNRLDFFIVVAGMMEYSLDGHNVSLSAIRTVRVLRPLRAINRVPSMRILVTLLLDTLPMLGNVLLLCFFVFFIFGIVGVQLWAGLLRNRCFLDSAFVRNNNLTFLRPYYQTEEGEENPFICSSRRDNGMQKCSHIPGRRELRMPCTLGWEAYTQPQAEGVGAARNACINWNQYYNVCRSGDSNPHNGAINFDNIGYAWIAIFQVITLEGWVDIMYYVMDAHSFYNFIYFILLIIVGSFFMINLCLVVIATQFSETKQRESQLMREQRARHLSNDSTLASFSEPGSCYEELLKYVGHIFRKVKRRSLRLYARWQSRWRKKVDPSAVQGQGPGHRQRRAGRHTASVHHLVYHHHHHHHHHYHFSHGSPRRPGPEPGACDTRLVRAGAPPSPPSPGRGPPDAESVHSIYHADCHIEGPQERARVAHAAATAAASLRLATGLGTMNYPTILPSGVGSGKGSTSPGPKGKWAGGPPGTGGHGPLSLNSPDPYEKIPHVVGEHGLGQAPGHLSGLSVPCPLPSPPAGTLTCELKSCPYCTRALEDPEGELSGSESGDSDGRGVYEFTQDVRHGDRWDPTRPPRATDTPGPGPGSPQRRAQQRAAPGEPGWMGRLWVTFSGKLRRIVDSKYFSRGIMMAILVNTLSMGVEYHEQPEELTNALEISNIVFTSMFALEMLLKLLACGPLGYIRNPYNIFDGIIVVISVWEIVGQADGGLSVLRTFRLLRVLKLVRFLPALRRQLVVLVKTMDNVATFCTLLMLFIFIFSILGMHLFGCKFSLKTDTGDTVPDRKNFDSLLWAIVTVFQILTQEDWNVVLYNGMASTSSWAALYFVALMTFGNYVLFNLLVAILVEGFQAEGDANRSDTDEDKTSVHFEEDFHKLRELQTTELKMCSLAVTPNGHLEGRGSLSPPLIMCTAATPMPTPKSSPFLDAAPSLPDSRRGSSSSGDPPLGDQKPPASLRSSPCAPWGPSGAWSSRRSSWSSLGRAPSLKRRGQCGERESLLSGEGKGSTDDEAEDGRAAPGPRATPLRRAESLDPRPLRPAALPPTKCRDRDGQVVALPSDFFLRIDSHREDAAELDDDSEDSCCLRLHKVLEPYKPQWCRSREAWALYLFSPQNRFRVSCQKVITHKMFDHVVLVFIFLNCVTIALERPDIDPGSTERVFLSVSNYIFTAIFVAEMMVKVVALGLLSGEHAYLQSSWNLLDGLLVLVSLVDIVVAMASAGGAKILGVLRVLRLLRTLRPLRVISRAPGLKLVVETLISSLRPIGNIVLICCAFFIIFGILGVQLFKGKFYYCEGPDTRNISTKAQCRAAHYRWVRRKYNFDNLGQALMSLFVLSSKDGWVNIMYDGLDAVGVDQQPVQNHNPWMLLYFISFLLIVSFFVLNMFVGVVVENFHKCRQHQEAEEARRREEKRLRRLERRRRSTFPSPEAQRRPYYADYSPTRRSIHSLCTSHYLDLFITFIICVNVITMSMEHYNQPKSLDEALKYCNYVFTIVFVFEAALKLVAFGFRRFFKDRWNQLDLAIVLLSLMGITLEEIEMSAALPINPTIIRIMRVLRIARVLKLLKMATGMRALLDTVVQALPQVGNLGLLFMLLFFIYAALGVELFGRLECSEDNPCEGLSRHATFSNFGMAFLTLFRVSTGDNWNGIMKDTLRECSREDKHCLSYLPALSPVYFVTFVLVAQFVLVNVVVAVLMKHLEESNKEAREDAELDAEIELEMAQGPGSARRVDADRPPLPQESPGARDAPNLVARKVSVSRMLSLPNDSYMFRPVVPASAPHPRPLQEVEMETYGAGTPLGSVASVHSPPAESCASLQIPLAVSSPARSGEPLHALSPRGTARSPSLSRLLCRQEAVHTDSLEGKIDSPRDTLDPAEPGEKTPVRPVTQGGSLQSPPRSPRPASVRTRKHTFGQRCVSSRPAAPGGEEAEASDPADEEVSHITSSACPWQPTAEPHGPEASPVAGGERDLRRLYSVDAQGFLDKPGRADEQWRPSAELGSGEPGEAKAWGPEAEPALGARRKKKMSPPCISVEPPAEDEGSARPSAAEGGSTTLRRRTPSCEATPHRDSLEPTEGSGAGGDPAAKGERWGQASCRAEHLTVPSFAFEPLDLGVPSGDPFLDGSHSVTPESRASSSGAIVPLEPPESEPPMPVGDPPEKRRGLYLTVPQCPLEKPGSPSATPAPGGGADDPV
With `CCn1c(SCC(=O)Nc2nc3ccc(OC)cc3s2)nnc1-c1ccoc1C`, the B-score is -3.69 (inactive).

`CNC(C)C#Cc1ccc2sc3cc(OC)c(OC)cc3c(=O)c2c1` (stereo unspecified): the B-score is -1.08 (inactive).

For the compound `O=C(CSCc1ccc(Cl)cc1)N1CCN(Cc2ccc3c(c2)OCO3)CC1`, the B-score is -5.77 (active).

As to `Cc1ccccc1NC(=O)Cc1nnc(SCC(=O)N2CCN(c3ccccc3)CC2)n1C`, the B-score was 0.445 (inactive).

Turning to `CCOC(=O)/C=C/c1ccc(C(F)(F)F)cc1S(=O)(=O)NC(C)(C)C`, the B-score was 0.0548 (inactive).

For `COC(=O)c1cn(CC(=O)NCc2cccs2)c2ccccc12`, the B-score was -0.599 (inactive).

In the case of `O=C(NC1CC1)C1=C[C@H](c2coc3ccccc3c2=O)C[C@H](OCCCCO)O1`, the B-score was 0.0579 (inactive).

For the compound `COc1ccc(C(C(O)C(=O)c2c[nH]c3ccccc23)N2CCN(c3ccccc3)CC2)cc1` (stereo unspecified), the B-score was -6.38 (active).

Regarding `CCOC(=O)c1ccc(N2C(=O)CC(N(C)Cc3ccccc3)C2=O)cc1` (stereo unspecified), the B-score is 0.0731 (inactive).

Turning to `CCCCOc1ccc(N(CC(=O)NCC2CCCO2)C(=O)CCC(=O)Nc2cc(C)ccn2)cc1` (stereo unspecified), the B-score was -9.41 (active).

Turning to `CCOC(=O)CN1C(=O)N[C@@H](c2ccc(Br)cc2)C(C(C)=O)=C1C`, the B-score was 1.08 (inactive).

Take `C#CCNC(=O)[C@H](Cc1ccc(C(=O)c2ccccc2)cc1)NC(=O)OC(C)(C)C`: the B-score is 0.229 (inactive).

Regarding `CC(C)(C)[C@H]1C=C(C(=O)NCc2ccccc2)O[C@@H](OCc2ccc(CO)cc2)C1`, the B-score was -0.683 (inactive).

For `CC(C)(C)n1nc(Cc2cccc3ccccc23)c(C#N)c1N`, the B-score was -1.32 (inactive).

Take `COc1ccc(C#Cc2c(-c3ccc(OC)cc3)oc3ccc(-c4ccc5c(c4)OCO5)cc23)cc1`: the B-score was -2.98 (inactive).

Regarding `CC(C)(C)c1nc2ccccc2c(=O)n1N1C(=O)c2ccccc2C1=O`, the B-score is -0.127 (inactive).

Turning to `CCOc1cccc(C(=O)Nc2cnn(Cc3ccccc3)c2)c1`, the B-score was -0.985 (inactive).

As to `COc1ccccc1CSc1nc2ccccc2[nH]1`, the B-score is -0.942 (inactive).

In the case of `CCOc1ccc(OCC)c(-c2c(=O)n(OCc3ccc(Cl)cc3)c3ccccc3[n+]2[O-])c1`, the B-score was -1.31 (inactive).

On to `CC/C=C/C(=O)N1CC2(CC(c3cccc(NC(=O)CC)c3)=NO2)C[C@H]1C(N)=O` (stereo partly specified), for which the B-score was 0.223 (inactive).

`COc1ccc(CNC(=O)C2(CC3CC(c4ccccc4)=NO3)CCN(C(=O)c3cccc(O)c3)CC2)cc1` (stereo unspecified): the B-score was -0.683 (inactive).

For `O=C(Cc1ccc2c(c1)CCCC2)Nc1ccccc1Cl`, the B-score is -0.144 (inactive).

Regarding `CCc1nnc(NC(=O)CSc2nnc(Cc3ccccc3)n2-c2ccc(OC)cc2)s1`, the B-score was -1.29 (inactive).

For the compound `CC(C)C[C@H](CO)Nc1nc(N(C)c2cccc(Cl)c2)c2ncn(C(C)C)c2n1`, the B-score was -3.33 (active).

As to `CC1(c2nnc(-c3ccncc3)o2)CC(c2cccnc2)=NO1` (stereo unspecified), the B-score was 0.534 (inactive).

For the compound `COc1ccccc1N1CCN(CCCCOc2ccc(F)cc2)CC1`, the B-score was -5.88 (active).

In the case of `CN1/C(=c2/s/c(=C3/C(=O)N(c4ccccc4)NC3=Nc3ccccc3)n(C)c2=O)C(C)(C)c2ccccc21`, the B-score is -2.19 (inactive).

As to `O=C(CSc1nnc(-c2ccco2)n1Cc1ccccc1)NC(=O)NCc1ccco1`, the B-score was -1.76 (inactive).

Regarding `N#CCc1c(C#N)c(N)nc(N2CCCC2)c1C#N`, the B-score was 0.949 (inactive).

In the case of `O=C(CSC1=Nc2ccccc2C2=NC(CC(=O)NCc3ccco3)C(=O)N12)NCc1ccco1` (stereo unspecified), the B-score was 0.442 (inactive).

With `COc1cccc(NC(=O)c2nn(C34CC5CC(CC(C5)C3)C4)cc2[N+](=O)[O-])c1`, the B-score was -4.14 (active).

Regarding `COc1ccc(C2/C=C\CN(CC(C)C)CC(=O)N2Cc2ccc(F)cc2)cc1` (stereo unspecified), the B-score was -0.399 (inactive).

Take `O=C(Nc1ccc(N2CCN(C(=O)c3ccccc3)CC2)c(Cl)c1)c1cccnc1`: the B-score was 1.44 (inactive).

As for `CC1=NN(C(=O)c2ccccc2Br)C(O)(c2cccnc2)C1` (stereo unspecified), the B-score was 0.377 (inactive).

As to `COC(=O)Cc1nc2ccccc2[nH]1`, the B-score was 0.0867 (inactive).

On to `COc1cc(C(=O)N2CCN(C/C=C/c3ccccc3)CC2)cc(OC)c1C`, for which the B-score is -0.741 (inactive).

On to `CCn1cc(C(=O)NCc2ccc3c(c2)OCO3)c2cc(OC)c(OC)cc2c1=O`, for which the B-score is 0.417 (inactive).

On to `CCOc1ccc(C(C)C)cc1S(=O)(=O)n1nc(C)cc1C`, for which the B-score is -4.23 (active).

Consider `CC1(C)S[C@@H]2[C@H](NC(=O)COc3ccccc3)C(=O)N2C1C(=O)OCc1ccccc1` (stereo partly specified), for which the B-score is -1.43 (inactive).

With `COCCNC(=O)c1ccccc1-c1nc(-c2ccccc2Cl)no1`, the B-score is -0.0406 (inactive).

With `Cc1cc([N+](=O)[O-])c(NC2CCCCC2)c([N+](=O)[O-])c1`, the B-score was -0.266 (inactive).

Take `CCOc1ccccc1Oc1cn[nH]c1-c1ccc(OC)cc1O`: the B-score was -3.81 (active).

Turning to `COc1cc(/C=N/NC(=O)Nc2ccccc2)ccc1OCCOc1ccccc1C`, the B-score is -1.44 (inactive).

For the compound `CC1CC(C)CN(CC(=O)N2c3ccccc3CCc3ccccc32)C1` (stereo unspecified), the B-score was -3.85 (inactive).

Consider `COCc1cc(C)nc2sc(C(=O)NC3CCCCC3)c(N)c12`, for which the B-score was -0.0172 (inactive).

On to `COc1ccccc1N(C(=O)Cn1nnc2ccccc21)C(C(=O)NCc1ccco1)c1ccc(C)o1` (stereo unspecified), for which the B-score is -6.1 (active).

Regarding `NC(=O)CC[C@@H]1NC(=O)[C@H](CO)NC(=O)c2cc([N+](=O)[O-])cc(I)c2NCC[C@@H](C(N)=O)NC1=O`, the B-score was 0.984 (inactive).

For `COc1cccc(N(CC(=O)N2CCc3ccccc3C2)S(C)(=O)=O)c1`, the B-score is 1.04 (inactive).

With `CCCn1c(SCC(=O)Nc2cccc(C(=O)OCC)c2)nnc1-c1ccoc1C`, the B-score is -5.22 (active).

Consider `O=C(C1=C[C@H](c2coc3ccccc3c2=O)C[C@H](OCc2ccc(CO)cc2)O1)N1CCOCC1`, for which the B-score was 0.0258 (inactive).

On to `O=C(NC1CCCCC1)N1CCc2[nH]c3ccccc3c2C1`, for which the B-score is -0.408 (inactive).

In the case of `O=C(Cc1c[nH]c2ccccc12)OCCOC(=O)Cc1c[nH]c2ccccc12`, the B-score is -6.55 (active).

Consider `C=C(Br)Cn1c(CCCC)nc2ccccc21`, for which the B-score was -3.88 (active).

With `O=C1CC2(CCCC2)Oc2ccc(Cl)cc21`, the B-score was -0.0281 (inactive).

With `Cc1nc(C(=O)Nc2ccc(Cl)cc2)sc1C1(C)CC(c2ccccc2)=NO1` (stereo unspecified), the B-score was 0.201 (inactive).

Consider `O=c1cc(CO)oc(C(Nc2cccc(C(F)(F)F)c2)c2ccccn2)c1O` (stereo unspecified), for which the B-score was -0.112 (inactive).

In the case of `Cc1ccc(S(=O)(=O)N(CC(=O)N2CCc3ccccc3C2)c2cccc(Cl)c2)cc1`, the B-score was -5.57 (active).

Regarding `Cc1nn(C)c(Oc2ccc(Cl)cc2)c1C=O`, the B-score is -0.0899 (inactive).

Take `C#CCOCCOCCOCCNc1nc(N2CCN(C(=O)[C@H](CCC(=O)O)n3cc(C(N)CO)nn3)CC2)nc(N2CCN(C(=O)[C@H](CCCCN)n3cc(C(N)CC(C)C)nn3)CC2)n1` (stereo partly specified): the B-score is -1.41 (inactive).

Turning to `COc1cc(/C=N\NC(=O)CNC(=O)c2cccc([N+](=O)[O-])c2)ccc1O`, the B-score was 0.194 (inactive).

`O=c1[nH]n(-c2cccc(Cl)c2)c2ncccc12`: the B-score was 0.173 (inactive).

`Cc1cc(/C=C2/SC(=O)N(CC(=O)OC(C)C)C2=O)c(C)n1C`: the B-score is 0.168 (inactive).

In the case of `Cn1c(=N)n(CC(O)c2ccccc2)c2ccccc21` (stereo unspecified), the B-score is 0.141 (inactive).

For the compound `Cc1cc(N2C(=O)C(=O)/C(=C(/O)c3ccc(Cl)cc3)C2c2cccc(Br)c2)no1` (stereo unspecified), the B-score is -7.89 (active).

Turning to `COC(C/C=C/C(=O)[C@@H](C)OCc1ccccc1)OC`, the B-score is -1.65 (inactive).

Take `NC(=O)CC[C@@H]1NC(=O)[C@@H]2CCCN2C(=O)c2cc([N+](=O)[O-])cc(F)c2NCCC[C@@H](C(N)=O)NC1=O`: the B-score is 0.224 (inactive).

Take `COC(=O)c1ccc(C2C(Oc3ccccc3C)C(=O)N2CCc2ccc(OC)c(OC)c2)cc1` (stereo unspecified): the B-score was -2.96 (inactive).

On to `O=C(NCc1ccccc1)C1=C[C@H](C2CC2)C[C@H](OCc2ccc(CO)cc2)O1`, for which the B-score is -0.049 (inactive).

As for `CCCc1nc2ccccc2c(=O)n1NC(=O)c1c(O)c2ccccc2[nH]c1=O`, the B-score was -3.3 (active).

With `Cc1onc(-c2ccccc2Cl)c1C(=O)OCC(=O)c1ccccc1`, the B-score was -0.332 (inactive).

For `CCCCN1C(=S)NC[C@@H]1C(C)CC` (stereo partly specified), the B-score was -0.603 (inactive).

Regarding `COCCCn1c(Cc2csc(Nc3cccc(Cl)c3)n2)nnc1SCC(=O)OC1CCCCC1`, the B-score is -7.39 (active).

Take `COc1ccc(CCN(C)C(=O)C2CCCN(Cc3ccc(OC)c(OC)c3)C2)cc1OC` (stereo unspecified): the B-score is -0.0096 (inactive).

On to `CCOC(=O)C1C(=O)NCC1c1ccccc1` (stereo unspecified), for which the B-score is 0.378 (inactive).

As for `Nc1ccc(Nc2ccccc2)cc1`, the B-score was 0.472 (inactive).

Turning to `Cc1ccccc1OCC(=O)NCC(=O)OCC(=O)c1ccc2ccccc2c1`, the B-score is -0.0134 (inactive).

For the compound `CCn1c(O)c(N=NC2=NC(=O)CS2)c2cc(C)ccc21`, the B-score was -4.99 (active).

On to `Clc1ccc(Cn2ncc3c(NCc4cccnc4)ncnc32)cc1`, for which the B-score is -4.69 (active).

On to `N/C(=N\OC(=O)Nc1ccc(Cl)c(Cl)c1)c1ncc(C(F)(F)F)cc1Cl`, for which the B-score was -0.00792 (inactive).

For the compound `COCCNC(=O)CN(C(=O)CCC(=O)Nc1cc(C)on1)c1ccc(C)cc1C`, the B-score is 0.162 (inactive).

Regarding `CCC(C)NC(=O)CSC1=Nc2ccccc2C2=NC(CCC(=O)NCc3ccco3)C(=O)N12` (stereo unspecified), the B-score is 0.161 (inactive).

Turning to `CCCn1c(C(O)c2cc(OC)ccc2OC)nc2ccccc21` (stereo unspecified), the B-score is -1.69 (inactive).

As to `COc1ccc(-c2nc3c(s2)CCc2onc(-c4ccc(Br)cc4)c2-3)cc1`, the B-score is 0.734 (inactive).

In the case of `O=C(O)C1CC=CCC1C(=O)Nc1ccccc1C(=O)N1CCN(c2ccccc2)CC1` (stereo unspecified), the B-score was 0.0959 (inactive).

On to `CC(Sc1nc2c([nH]c3ccccc32)c(=O)n1C)c1ccccc1` (stereo unspecified), for which the B-score was 0.215 (inactive).

Regarding `Cc1occc1C(=O)NNC(=S)NCC(C)C`, the B-score is -0.334 (inactive).

For `Cc1cccc(N2C(=O)C3C(c4ccccc4)OC4(C(=O)c5ccccc5C4=O)C3C2=O)c1` (stereo unspecified), the B-score was -0.244 (inactive).

On to `CCO[C@H]1OC(C(=O)NCc2ccccc2)=C[C@@H](c2coc3ccccc3c2=O)[C@@H]1CCCO`, for which the B-score was 0.119 (inactive).

Regarding `CCNC(=S)N1CCN(C(=O)c2ccco2)CC1`, the B-score is -0.0983 (inactive).

In the case of `O=C1C(=O)N(CCN2CCOCC2)C(c2ccccn2)/C1=C(/O)c1ccc(Cl)cc1` (stereo unspecified), the B-score was -0.156 (inactive).

As to `CCOC(=O)c1cccc(NC(=O)CN(c2ccc(C)cc2)S(=O)(=O)c2c(C)noc2C)c1`, the B-score was -6.06 (active).
